KDM4E inh = inhibitors of human JMJD2E histone demethylase. AID 2147. JMJD2E catalytic domain, FDH-coupled NADH fluorescence (FDH is formaldehyde dehydrogenase). hit rate 1.6% among 230,000. Potency, µM (highest dose often 57.1 µM), inactives show top-dose activity change, negative = inhibition, hits mostly inhibitors; active = well fitted inhibition curve with a large enough effect, not every such curve was filed as active; inconclusive = small, poorly fitted or top-dose-only effect, or another doubt; inactive = no such curve, though single readings can be large or run the other way;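 also: potency is read from the fitted curve at half-maximal effect; 0% = wells with enzyme and -100% = buffer wells without enzyme; nearly all actives have a fitted effect of over 50% in size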
JMJD2A Tudor inh = blocks the human JMJD2A Tudor domain | hit rate 4.4% among 390,000 | O75164 | Potency, µM (series often up to 114 µM), for the others: at the highest dose activity change, negative = inhibition, usual class: inhibitors | AlphaScreen JMJD2A-Tudor / H3K4me3 peptide binding; also: potency is read from the fitted curve at half-maximal effect; % is scaled to controls: 0 for no effect and ±100 for the full control effect; nearly all actives have a fitted effect of over 50% in size
L3MBTL1 block = L3MBTL1 (human) inhibition | Q9Y468 | AlphaScreen L3MBTL1–H3K9me1 peptide binding | Potency, µM (top dose mostly 57.1 µM), for inactives: at the top dose activity, negative = inhibition, usual class: inhibitors | hit rate 0.66% among 230,000 | AID 485360; also: potency is read from the fitted curve at half-maximal effect; % is scaled to controls: 0 for no effect and ±100 for the full control effect; nearly all actives have a fitted effect of over 60% in size
Target sequence (Q9Y468 whole entry, looked up): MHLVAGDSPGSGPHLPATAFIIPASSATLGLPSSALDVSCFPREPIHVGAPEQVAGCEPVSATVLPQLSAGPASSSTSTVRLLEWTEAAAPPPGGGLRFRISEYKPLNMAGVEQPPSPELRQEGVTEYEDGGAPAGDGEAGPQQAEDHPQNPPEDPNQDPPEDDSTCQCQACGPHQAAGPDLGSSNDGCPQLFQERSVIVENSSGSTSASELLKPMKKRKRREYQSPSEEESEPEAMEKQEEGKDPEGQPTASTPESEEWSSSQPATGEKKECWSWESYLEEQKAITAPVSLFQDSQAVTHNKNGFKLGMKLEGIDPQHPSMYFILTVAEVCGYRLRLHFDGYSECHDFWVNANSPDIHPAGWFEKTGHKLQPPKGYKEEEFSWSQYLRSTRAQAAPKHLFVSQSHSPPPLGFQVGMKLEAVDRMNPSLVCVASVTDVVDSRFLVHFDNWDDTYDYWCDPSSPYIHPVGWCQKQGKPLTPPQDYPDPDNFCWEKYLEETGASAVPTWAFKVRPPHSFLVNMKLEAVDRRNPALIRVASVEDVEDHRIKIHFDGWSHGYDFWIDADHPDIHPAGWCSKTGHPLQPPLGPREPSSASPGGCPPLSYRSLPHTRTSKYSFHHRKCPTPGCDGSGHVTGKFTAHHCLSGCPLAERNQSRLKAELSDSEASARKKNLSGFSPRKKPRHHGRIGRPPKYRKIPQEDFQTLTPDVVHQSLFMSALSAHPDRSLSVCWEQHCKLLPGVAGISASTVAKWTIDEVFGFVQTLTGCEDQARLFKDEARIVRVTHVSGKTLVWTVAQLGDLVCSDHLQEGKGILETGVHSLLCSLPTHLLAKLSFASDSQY
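L3MBTL1 50 nM + b-AHA-H3(1-15)K9me1 75 nM, 30 min RT; compound added, 30 min RT; streptavidin donor/Ni-chelate acceptor beads 10 ug/mL each final, 30 min RT dark; AlphaScreen read.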
BAZ2B inh = BAZ2B (human) inhibition. AlphaScreen BAZ2B-H3K14Ac peptide displacement. Potency, µM (highest dose often 114 µM), without a hit: at the highest dose activity change, negative = inhibition, usual class: inhibitors. hit rate 4.4% among 360,000. AID 504333; also: potency is read from the fitted curve at half-maximal effect; % is scaled to controls: 0 for no effect and ±100 for the full control effect; nearly all actives have a fitted effect of over 60% in size
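AlphaScreen displacement of biotin-H3(5-23)K14Ac peptide (50 nM final) from BAZ2B (50 nM final) in PBS pH 7.4, 0.01% Tween-20; complex preformed 30 min RT, then compounds (top 110 uM) 30 min RT, beads 20 min dark.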
HP1b binding inh = blocks HP1-beta chromodomain binding to methylated histone tails; AlphaScreen HP1-beta / biotin-H3K9me3 peptide binding; AID 540317; P83916; hit rate 0.56% among 390,000; Potency, µM (doses to about 114 µM), without a hit: top-dose activity change, negative = inhibition, hits mostly inhibitors; also: potency is read from the fitted curve at half-maximal effect; nearly all actives have a fitted effect of over 70% in size
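Compound inhibition of the preformed complex between 50 nM HP1-beta and 50 nM biotinylated H3K9me3 peptide was read by AlphaScreen. Buffer was PBS pH 7.4 with 0.01% Tween-20. Incubations ran 30 min at room temperature, with 10 ug/mL donor/acceptor beads.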
PI5P4Ka inh = blocks human PI5P4K alpha kinase activity | P48426 | AID 652105 | max response, % | PI5P4Kalpha enzyme, ADP-Glo luminescence, 60 min; hits give low values | hit rate 1.2% among 330,000; active = max response of -50% or lower; inconclusive = between -30% and -50%; inactive = -30% or higher; also: value at the top dose of about 77 µM; % is scaled to controls: 0 for no effect and ±100 for the full control effect
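Single end-point luminescence (ADP-Glo) quantified ADP from PI5P4Kalpha turnover; ATP 5 microM final, 1 h at RT, 0.1% CHAPS and 0.28 mM EGTA in HEPES pH 7.4.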
* hit, by the source's call; ? = inconclusive; nt = no result given; [ ] = dose if it differs, or a comment. Only some compounds are listed: those with a hit (about 5.7% of all), similar ones and a draw of the others. Unless noted, calls follow the shape of the dose curve; as a rule, active = well fitted inhibition curve with a large enough effect; inconclusive = small, poorly fitted or top-dose-only effect; inactive = no such curve, though single readings can be large or run the other way.

SMILES | KDM4E inh | JMJD2A Tudor inh | L3MBTL1 block | BAZ2B inh | HP1b binding inh | PI5P4Ka inh
C[C@@H](CCc1ccc(O)cc1)NCCc1ccc(O)c(O)c1 | 20µM* | nt | nt | nt | nt | nt
Cc1cc(C)c([N+](=O)[O-])cc1-c1ccc(/C=N/c2c(-c3ccco3)nc3ccccn23)o1 | ? | 6.3µM* | ? | 10µM* | ? | ?
Cc1cc(Nc2ccc(N3CCC(C)CC3)cc2)n2ncnc2n1 | -9% | ? | 1%[11.4 µM] | 56µM* | 1% | nt
CCOC(=O)c1ccc(NC(=O)CN(Cc2ccc(C)cc2)S(=O)(=O)c2ccc(C)cc2)cc1 | nt | -12% | nt | 3% | 40% | nt
CCN(CC)c1cc2c(cc1F)c(=O)c(S(=O)(=O)c1ccc(OC)cc1)cn2CC | nt | -11% | nt | 0% | 34% | nt
CN(C)S(=O)(=O)c1cccc(NC(=O)c2ccc(S(=O)(=O)N3CCCCC3)cc2)c1 | nt | 89µM* | 0% | 7% | 19% | 14
CC1CCCCN1Cc1c(O)ccc2c(=O)c(-c3ccc(Cl)cc3)c(C(F)(F)F)oc12 (stereo unspecified) | nt | -16% | nt | 1% | 27% | nt
CCCCOc1ccc(NC(=O)C(=O)NCCCn2ccnc2)cc1 | 6% | -22% | -1% | -36% | 30% | 0
Cc1nc2ccccn2c1C(=O)N/N=C/c1ccccc1 | nt | -3% | nt | -3% | 20% | 0
O=C(O)COc1ccccc1/C=N/NC(=O)CSc1nc2ccccc2n1Cc1ccccc1Cl | -1% | ? | -11% | 71µM* | 1% | -9
CCOc1cc(/C=C2/N=C(C)C(C(=O)OC)=C2O)ccc1O | -8% | -13% | -6% | -10% | 6% | 0
O=[N+]([O-])c1cccc2c[nH]nc12 | 35µM* | nt | nt | nt | nt | nt
CNCCCOc1cccc(OC(C)C)c1 | ? | 1.6µM* | nt | 50µM* | ? | 2
Clc1ccccc1N1CCN(Cc2ccc(Br)o2)CC1 | nt | 25µM* | nt | nt | -11% | 5
COc1ccc(N=C2NC(=O)/C(=C/c3ccc(O)c(OC)c3)S2)cc1 | 3% | -35% | -3% | ? | -13% | -62*
CS(=O)(=O)NCCNc1ccc(C(F)(F)F)cc1[N+](=O)[O-] | -8% | 0% | -2% | -17% | 33% | -1
O=C(CCl)c1ccc(Cc2ncc(C(F)(F)F)cc2Cl)s1 | -1% | 79µM* | -6% | ? | 30% | 2
N#Cc1c(N)sc(=S)c2c1CCN(Cc1ccccc1)C2 | ? | nt | -15% | 79µM* | nt | nt
Cc1cc2c(s1)c1cnn(Cc3ccc(-n4cncn4)cc3)c(=O)c1n2C | nt | -23% | nt | nt | nt | nt
COc1cc(C(=O)NC(=S)Nc2ccc(Cl)cn2)cc(OC)c1OC | nt | 16µM* | nt | -9% | -1% | -9
O=C(NCCN1CCOCC1)NC1(C(F)(F)F)Oc2ccc(Cl)cc2O1 (stereo unspecified) | 3.2µM* | 40µM* | 5% | 2% | 34% | 8
CNc1nc(C#N)nc(Nc2ccccc2)n1 | nt | -18% | nt | nt | nt | nt
CC(=O)Nc1ccc(/C(C)=N/NC(=O)c2ccc(F)cc2)cc1 | 4% | 89µM* | 6% | 3% | -7% | 1
CCn1c(C(=O)NCCc2ccc(S(N)(=O)=O)cc2)cc2sc(Cl)cc21 | nt | -16% | nt | -1% | 24% | nt
COc1cc(-c2noc(C)c2/C=C/c2ccc(C(=O)O)cc2)cc(OC)c1OC | nt | 71µM* | ? | ? | 3% | -3
SMILES | KDM4E inh | JMJD2A Tudor inh | L3MBTL1 block | BAZ2B inh | HP1b binding inh | PI5P4Ka inh
NC(=O)c1ccsc1NC(=O)COC(=O)c1c(F)cccc1Cl | nt | -17% | -3% | 7% | 2% | -1
CCOc1ccc(Cc2c(C)[nH]c3ccc(C(=O)O)cc3c2=S)cc1 | nt | 25µM* | -11% | -36% | 18% | -18
CC(=O)/C(=N\Nc1ccccc1)Sc1nnc(-c2ccccc2)n1-c1ccccc1 | 2% | 32µM* | 6% | -11% | 52% | -2
CC(C(=O)Nc1ccc(F)c(F)c1)N1CCN(C)CC1 (stereo unspecified) | nt | 3.2µM* | nt | 22µM* | 35µM* | -8
COc1ccc(CCNC(=O)CCn2c(=O)c3ccccc3n(CC(=O)Nc3ccc(C)cc3C)c2=O)cc1OC | nt | -27% | nt | 20% | 52% | nt
O=C1OC(c2ccccc2)=CC1=Cc1ccccc1O | nt | nt | nt | nt | nt | -14

Source: PubChem BioAssay (National Center for Advancing Translational Sciences (NCATS))
